Max response data for 40 compounds are collected here from PubChem BioAssay (NCATS).

Results filed as inconclusive are left out. Unmarked numbers belong to inactive results. Calls follow the shape of the dose curve; as a rule, active = well fitted curve in the direction sought with a large enough effect; inconclusive = small, poorly fitted or top-dose-only effect, or another doubt; inactive = no such curve, though single readings can be large or run the other way.
% is scaled to controls: 0 for no effect and ±100 for the full control effect.

This experiment is described as follows: qHTS Assay for Identifying Gametocytocidal Compounds (AID 743244).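 Also: actives lower the fluorescent signal which means gametocytes are killed.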 The conditions noted are these: P. falciparum 3D7 stage III-V gametocytes, alamarBlue, 72 h; max response: stronger effect = lower value. The source says:
Malaria cases and deaths have dropped 50% in 29 countries since 2000 due to the combined effects of long-lasting insecticidal bednets, indoor residual spraying, and artemisinin-based combination therapies (ACTs). This success has raised hopes for malaria eradication and consequently stimulated interest in developing new reagents that block gametocyte transmission such as novel and safe gametocytocidal drugs. However, previous drug development efforts have focused primarily on the asexual parasites that cause symptoms, but not malaria transmission. Consequently, patients can remain infectious for weeks after the clearance of asexual parasites and clinical symptoms. To be transmitted from person to person via a mosquito, the parasites must switch from asexual to sexual development and produce male and female gametocytes. Malaria gametocytes consist of five stages (I, II, III, IV and V). The late stage gametocytes (III, IV and V) are difficult to be cultured in vitro and the long lifespan of mature gametocytes allows them being transmitted from host to mosquitoes unless they are completely eliminated by gametocytocidal agents. To identify gametocytocidal compounds which are capable of killing late stage P. falciparum gametocytes, a high throughput gametocyte viability assay was employed. This assay uses oxidoreduction indicator, alamarBlue, as a general measure of metabolic activity of gametocytes. Within live cells, the nonfluorescent resazurin is reduced to resorufin, a bright red fluorescence dye. Fluorescence decreases upon treatment of gametocytocidal compounds. P. falciparum gametocyte (3D7 strain) was used in this study.
The 1536-well gametocycidal viability assay was based on the previous method of Tanaka et al. Stage III-V gametocytes were tested against three compound libraries, including 4265 compounds from NCGC pharmaceutical collection, 400 from Malaria Box library, and 550 from an internal collection of kinase inhibitors. Briefly, 2.5 ul/well incomplete medium was dispensed into each well of 1,536-well plates using the Multidrop Combi followed by 23 nl compound transferring using the NX-TR Pintool (WAKO Scientific Solutions, San Diego, CA). Then, 2.5 ul/well of gametocytes was dispensed with a seeding density of 20,000 cells/well using the Multidrop Combi. The assay plates were incubated for 72 h at 37C with 5% CO2. After addition of 5 ul/well of 2X AlamarBlue dye (Life Technologies, cat. no. DAL1100), the plates were incubated for 24 h at 37C with 5% CO2 and then were read in a fluorescence detection mode (Ex = 525 nm, Em = 598 nm) on a ViewLux plate reader (PerkinElmer).
On the technique in general: qHTS replaces the single test concentration by a dilution series.
`CC(=O)Nc1cccc(O)c1`: the max response is 5.77%.
For the compound `CN1C(C)(C)CCCC1(C)C`, the max response was -1.65%.
As for `NNc1nnc(NN)c2ccccc12`, the max response is 5.69%.
With `Cc1c(NC(=O)c2cccnc2)c(=O)n(-c2ccccc2)n1C` the figure was -5.32%; with `CCS(=O)(=O)CCn1c([N+](=O)[O-])cnc1C`, 9.95%; with `CC(=O)NS(=O)(=O)c1ccc(N)cc1`, 2.53%.
With `C/C=C1\[C@H]2C=C(C)C[C@]1(N)c1ccc(=O)[nH]c1C2` the figure was 2.62%; with `OC(CCN1CCCC1)(c1ccccc1)C1CCCCC1` (stereo not given), 3.62%.
Turning to `CC(=O)N(CC(O)CN(C(C)=O)c1c(I)c(C(=O)NCC(O)CO)c(I)c(C(=O)NCC(O)CO)c1I)c1c(I)c(C(=O)NCC(O)CO)c(I)c(C(=O)NCC(O)CO)c1I` (stereo not given), the max response is -5.28%.
With `O=C(Cn1ccnc1[N+](=O)[O-])NCCO` the figure was 11.8%; with `CCCCCCCCCCCCCCCCC(C(=O)O)C(O)(CC(=O)O)C(=O)O` (stereo not given), 6.09%.
With `CC(=O)NCc1c(I)c(NC(C)=O)c(I)c(C(=O)O)c1I` the figure was 12.1%; with `NC(=O)NS(=O)(=O)c1ccc(N)cc1`, 3.95%; with `FC(F)(F)C(Cl)Br` (stereo not given), -11.3%.
The value for `C=CCOc1ccccc1OCC(O)CNC(C)C` (stereo not given) was 5.69%; that for `CCCOC(=O)c1ccc(N)cc1` was -6.49%; that for `Cc1cccc(Nc2ccccc2C(=O)O)c1C` was 4.7%.
As to `CN(C/C=C/C#CC(C)(C)C)Cc1cccc2ccccc12`, the max response was -1.43%.
In the case of `CCN(CC)CCOC(=O)C(c1ccccc1)c1ccccc1`, the max response was -5.96%.
In the case of `NC(N)=NCCN1CCCCCCC1`, the max response was 21%.
In the case of `O=C(Cn1ccnc1[N+](=O)[O-])NCc1ccccc1`, the max response is -2.89%.
Take `O=C(CCBr)N1CCN(C(=O)CCBr)CC1`: the max response is -1.41%.
With `O=C1c2ccccc2C(=O)C1c1ccc(Br)cc1` the figure was -7.34%; with `CN[C@@H]1[C@@H](O)[C@@H](O[C@@H]2[C@H](O)[C@H](O[C@H]3OC(CN)=CC[C@H]3N)[C@@H](N)C[C@H]2N)OCC1(C)O` (stereo not given in full), -9.46%; with `Nc1ncnc2c1ncn2[C@@H]1O[C@H](COP(=O)(O)O)[C@@H](O)[C@H]1O`, -1.97%.
For `CCCCCCCCCCCCCCCCCCO`, the max response was 4.31%.
As to `O=C(O)c1ccc(OCCCOc2ccc(C(=O)O)cc2)cc1`, the max response was 1.74%.
Take `O=C(O)Cc1ccc(CCNS(=O)(=O)c2ccc(Cl)cc2)cc1`: the max response was 23.5%.
Regarding `O=C(O)/C=C/c1ccc(Cn2ccnc2)cc1`, the max response was 13.5%.
As to `O=C(c1ccccc1)C(O)c1ccccc1` (stereo not given), the max response is 0.61%.
The value for `CC(=O)OCC(COC(C)=O)OC(C)=O` was 41.8%.
For the compound `O=C(/C=C/c1ccc(O)c(O)c1)O[C@@H]1C[C@@](OC(=O)/C=C/c2ccc(O)c(O)c2)(C(=O)O)C[C@@H](O)[C@@H]1O`, the max response is 3.41%.
Take `O=C1CC[C@@H](C(=O)O)N1`: the max response was -5.19%.
In the case of `Cc1ccc(S(=O)(=O)NC(=O)NC2CCCCCCC2)cc1`, the max response was 5.01%.
Consider `NCc1ccc(S(N)(=O)=O)cc1`, for which the max response is -0.707%.
Turning to `NC(=O)NC1NC(=O)NC1=O` (stereo not given), the max response was -4.09%.
With `Cc1ccc2c(c1)c1c3n2CCNC3CCC1` (stereo not given) the figure was 5.73%; with `CC(C)CCOC(=O)c1ccc(N(C)C)cc1`, -13.7%.
In the case of `NNC(=O)CP(=O)(c1ccccc1)c1ccccc1`, the max response is -4.41%.
In the case of `CCOC(=O)[C@H](CCc1ccccc1)N[C@@H](C)C(=O)N1Cc2cc(OC)c(OC)cc2C[C@H]1C(=O)O`, the max response is 0.618%.
